Laboratory results: PubChem BioAssay AID2685 (National Center for Advancing Translational Sciences (NCATS), 2010)
The whole screen tested about 320,000 compounds, of which about 2,100 (0.66%) were called active. Roughly 53% stayed inconclusive and do not appear here. Calls come from the whole dose curve; as a rule, active = well fitted inhibition curve with a large enough effect in the signal ratio, with a control signal flat (not every such curve was filed as active); inconclusive = small, poorly fitted or top-dose-only effect, or effect the other way, or a change in a side signal; inactive = flat fitted curve, though single readings scatter; the % refers to the signal ratio. The sample as a whole holds a higher share of actives than the screen did.

Experiment: qHTS Assay for Lipid Storage Modulators in Drosophila S3 Cells;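 for cell number change: cells counted by Cell Tracker Red CMTPX staining in the red channel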; for lipid storage change, negative = inhibition: % is set by controls: 0 for no effect and ±100 for the full control effect
Details: BODIPY lipid droplet fluorescence, 18-24 h, cells fed with added oleic acid; cell number change: measured here: cell count max response; series mostly up to 46.1 µM; lipid storage change, negative = inhibition: at the top concentration
Description: NIH Molecular Libraries Probe Production Centers Network [MLPCN] NIH Chemical Genomics Center [NCGC] MLPCN Grant: 1 R03 MH085686-01 Assay Submitter (PI): Beller, Mathias; Max-Planck-Institut fur Biophysikalische Chemie NCGC Assay Overview: Storing lipids as a reservoir for energy or the anabolism of elementary metabolites is a common feature of probably all cells and is conserved from bacteria to humans. The universal cellular lipid storage organelle is the so-called lipid storage droplet (LD). Although ubiquitous, LDs share a simple structure composed of a hydrophobic core that harbors the storage lipids, which is shielded by a droplet-specific phospholipid monolayer to which proteins are attached. The current model of LD biogenesis involves an incorporation of the lipid core into the membrane leaflets of the endoplasmic reticulum (ER) followed by a subsequent budding-like maturation of a LD, which ultimately pinches off. Once released, LD volume can increase by localized lipogenesis or fusion of existing droplet. Storage lipids are re-mobilized enzymatically by lipase activity. Lipase regulation in the adipocyte is heavily studied and involves multiple components including catecholamine signaling, the LD-associated proteins Perilipin and comparative gene identification (CGI-58) and at least two lipases named hormone sensitive lipase (HSL) and adipocyte triglyceride lipase (ATGL). LD regulation outside of the adipocyte is poorly understood and only few components are known. However, there is an urgent need to learn more about ectopic fat depots as mislocalized storage of lipids, for example in the liver or muscle, is an eminent health problem associated with insulin resistance or the metabolic syndrome. We developed a laser-scanning cytometer assay to enable 1,536-well screening and combined the results of the small molecules screen with an RNAi database based on lipid storage.
Triacsin C (Sigma-Aldrich T-4540), an inhibitor of long-chain fatty acyl CoA synthetase that blocks synthesis of triglycerides, was used as a positive control for lipid under-storage. A total of 23 nL of compound solution of different concentrations were transferred to the assay plates using a Kalypsys pin tool equipped with a 1,536-pin array containing 10-nL slotted pins (FP1S10, 0.457-mm diameter, 50.8 mm long; V&P Scientific). One microliter of oleic acid (400 uM) was added, and the plate was lidded with stainless steel rubber gasket lined lids containing pinholes. […] Fluorescence was detected by excitation of the fluorophores with a 488-nm laser on an Acumen Explorer (TTP Lab Tech). The total intensity in channel 2 (500-530 nm) reflected lipid droplet accumulation. Cells were detected using channel 3 (575-640 nm) with 5-um width and 100-um depth filters. The ratio of the number of objects in PMT channel 2 over the number of objects in PMT channel 3 was also calculated. Percent activity was computed relative to an internal control (100% inhibited lipid droplet deposition due to the presence of 20 uM Triacsin C), which was added to 32 wells/plate.
Potency is the fitted concentration of half-maximal effect.

Compound | Potency | cell number change [%] | lipid storage change, negative = inhibition | outcome
CC(=O)N1c2ccccc2NC2=C(C(=O)CCC2)C1c1ccc(F)cc1 (stereo unspecified) |  | 1.82 | 0.776% (inactive) | 
Cc1cc(C)nc(/N=C(\N)N2CCCCC2)n1 |  | -8.98 | -9.41% (inactive) | 
CCN(CC)S(=O)(=O)c1ccc(C(=O)/C=C/c2ccc(-c3ccc([N+](=O)[O-])cc3)o2)cc1 |  | 6.91 | -2.16% (inactive) | 
CN(C(=O)CC1C(=O)NCCN1Cc1ccc(F)c(F)c1)C1CCOCC1 (stereo unspecified) |  | 1.07 | 28.1% (inactive) | 
COc1ccccc1N(C)S(=O)(=O)c1ccc(C(=O)O)cc1 |  | -4.33 | -19.5% (inactive) | 
Cc1cc(C)nc(/N=C(\NC(=O)C(C)(C)C)Nc2ccccc2)n1 |  | 7.69 | 16.5% (inactive) | 
O=C(Nc1cccc(F)c1)c1ccccc1 |  | -17.1 | -7.05% (inactive) | 
COc1cccc(NC(=O)CN2C(=O)NC(C)(CCC(C)C)C2=O)c1 (stereo unspecified) |  | 17.1 | 16.3% (inactive) | 
COc1nc(NCCN2CCOCC2)nc(Nc2ccccc2)n1 |  | -13.7 |  | inactive
C/C(=C\C(=S)Nc1ccccc1)Nc1ccccc1 |  | -10.3 | 0.0435% (inactive) | 
COCCCn1c(C(=O)NCCN2CCOCC2)cc2c(=O)n3ccccc3nc21 | 1.84 µM (active) | 5.41 |  | 
CCOC(=O)Cn1cc([N+](=O)[O-])c(OC)n1 | 23.1 µM (active) | -15 |  | 
O=C(NCn1cnccc1=O)c1ccccc1 | 20.6 µM (active) | 1.39 |  | 
COc1ccc(NC(=O)C2CCCN(S(=O)(=O)c3ccc4c(c3)oc(=O)n4C)C2)c(OC)c1 (stereo unspecified) |  | 13.3 | 11.1% (inactive) | 
CC1CN(Cc2ccccc2)C(C)CC1O (stereo unspecified) |  | 13.3 | 4.32% (inactive) | 
Cc1ccc(S(=O)(=O)N2CCN(C(=O)CSc3ccc(Cl)cc3)CC2)cc1 |  | -6.45 | -23.2% (inactive) | 
CC(CNC(=O)CCCn1ncn2c(cc3occc32)c1=O)c1ccccc1 (stereo unspecified) |  | 24 |  | inactive
O=C(NC(Cc1ccccc1)C(=O)O)c1ccco1 (stereo unspecified) |  | 6.62 |  | inactive
Cn1c(SCC(=O)Nc2ccc(Cl)cc2F)nnc1-c1ccco1 | 23.1 µM (active) | 9.91 |  | 
CC(C)(C)OC(=O)NCCCCCO |  | -1.04 | 4.7% (inactive) | 
Cc1nnsc1S(=O)c1ccccc1Cl (stereo unspecified) |  | -9.44 | 14.1% (inactive) | 
O=C(COC(=O)c1ccccn1)Nc1c(Cl)cccc1Cl | 16.4 µM (active) | -5.33 |  | 
CCOC(=O)c1c(C)[nH]c(C=C2C(=O)CCCC2=O)c1O |  | -4.56 | -2.52% (inactive) | 

Compound | Potency | cell number change [%] | lipid storage change, negative = inhibition | outcome
Cc1c(OCC(=O)NCC(O)c2ccccc2)ccc2c(-c3ccccc3)cc(=O)oc12 (stereo unspecified) | 16.4 µM (active) | -9.69 |  | 
Cc1ccc(C(=O)N2CCN(c3ccccc3)CC2)cc1S(=O)(=O)N1CCOCC1 |  | 22 | 0.336% (inactive) | 
COc1ccc(C(=O)/C=C/c2ccccc2)c(OC)c1 |  | 16.5 | -0.419% (inactive) | 
CCCCc1nnc(NC(=O)CSc2nc(O)c(-c3ccccc3)c(=O)[nH]2)s1 |  | -17.7 | -3.64% (inactive) | 
CCCCn1c(=O)[nH]c(=O)c2c1nc(-c1ccc(OCC)cc1)n2CC |  | -8.47 | 13.4% (inactive) | 
COc1ccc(CNC(=O)c2ccc3c(c2)NC(=O)C(C)S3)cc1 (stereo unspecified) |  | -2.51 | -0.216% (inactive) | 
COc1ccc(-c2ccc3ccccc3n2)cc1 |  | -4.92 | -22% (inactive) | 
COc1ccccc1/C=c1\sc2nc(-c3ccccc3OC)nn2c1=O |  | -6.9 | -3.78% (inactive) | 
N#C/C(=C\c1ccc(OCc2ccccc2)cc1)C(=O)Nc1ccc(C(=O)O)cc1 | 20.6 µM (active) | 12.2 |  | 
COc1ccc(-c2[nH]ncc2/C=N/NC(=O)c2ccc(Br)cc2)c(OC)c1 |  | 3.28 | 15.5% (inactive) | 
COC(=O)C1(C)NC(c2ccc(O)cc2)C2C(=O)N(c3ccc(C)cc3)C(=O)C21 (stereo unspecified) |  | -4.99 | -17% (inactive) | 
CC(=O)N=c1c(C#N)cc2c(=O)n3cccc(C)c3nc2n1CCCOC(C)C |  | 13.1 | 5.07% (inactive) | 
Cc1nc(=O)c(-c2ccccc2)c(C)n1-c1ccc(O)cc1 |  | 0.899 |  | inactive
COc1cccc(-c2nc3c(c(SCC(=O)N4CCOCC4)n2)Cc2c(CO)cnc(C)c2O3)c1 | 0.651 µM (active) |  |  | 
O=C(Nc1ccccc1O)c1nc(Cl)ccc1Cl |  | 9.99 | -0.501% (inactive) | 
Cc1ccc2c(c1)N(C(=O)CSc1nncn1C)C(C)(C)c1ssc(=S)c1-2 |  | -13.4 | -13.1% (inactive) | 
COc1ccc(N2CCn3c2nc2c3c(=O)n(CCN3CCOCC3)c(=O)n2C)cc1 |  | -1.98 | 22.2% (inactive) | 
COc1cc(/C=C/C(=O)Nc2ccc3nc4n(c(=O)c3c2)CCCC4)cc(OC)c1OC |  | -7.64 | 0.128% (inactive) | 
CCN(CC)C(=O)c1cccc2c1C(=O)c1ccccc1-2 |  | 11.5 | 9.17% (inactive) | 
CN(C)c1ccc(C#Cc2ccc3cc(CCO)oc(=O)c3c2)cc1 |  | 24 | -0.121% (inactive) | 
CCCn1c(=N)c(C(=O)NC2CCCC2)cc2c(=O)n3cccc(C)c3nc21 |  | -9.76 | -0.957% (inactive) | 
COC(=O)Cn1c(=NC(=O)c2cc(OC)cc(OC)c2)sc2cc(OC)ccc21 |  | -0.279 |  | inactive
Cc1ccc(OCC(=O)N2CCCC(CO)(CCOc3ccccc3)C2)cc1 (stereo unspecified) | 14.6 µM (active) | 13.9 |  | 
